PLK1 PBD inh: blocks phosphopeptide binding to human PLK1 polo-box domain | P53350 | Plk1 PBD binding of FITC phosphopeptide, fluorescence polarization | Potency, µM, for the others: max response, negative = inhibition, actives largely listed as inhibitors | 2.8% of 360,000 active | AID 720504; note: potency is the fitted concentration of half-maximal effect; series mostly up to about 57 µM; % is set by controls: 0 for no effect and ±100 for the full control effect; nearly all actives have a fitted effect of over 65% in size
PI5P4Ka inh: blocks human PI5P4K alpha kinase activity | AID 652105 | max response, % | PI5P4Kalpha enzyme, ADP-Glo luminescence, 60 min; stronger effect = lower value | 1.2% of 330,000 active | P48426; active = max response of -50% or lower; inconclusive = between -30% and -50%; inactive = -30% or higher; note: value at the top dose of about 77 µM; % is set by controls: 0 for no effect and ±100 for the full control effect
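PI5P4Kalpha ADP-Glo assay; 5 microM ATP final; 60 min RT reaction; HEPES pH 7.4/EGTA/CHAPS, 5% DMSO; controls lacking substrate or enzyme; luminescent end-point.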
BAZ2B block: inhibitors of human BAZ2B bromodomain; Q9UIF8; AlphaScreen BAZ2B-H3K14Ac peptide displacement; Potency, µM (top dose mostly 114 µM), inactives show at the top dose activity change, negative = inhibition, usual class: inhibitors; 4.4% of 360,000 active; note: potency is the fitted concentration of half-maximal effect; % is set by controls: 0 for no effect and ±100 for the full control effect; nearly all actives have a fitted effect of over 60% in size
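AlphaScreen luminescence quantifies BAZ2B engagement of H3K14Ac peptide; the protein and biotinylated peptide are both at 50 nM final, buffer PBS pH 7.4 with 0.01% Tween-20, all steps at room temperature.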
G9a block: inhibitors of human histone lysine methyltransferase G9a; Q96KQ7; G9a H3K9 monomethylation, AlphaScreen, 2 h; Potency, µM (doses to about 102 µM), without a hit: at the top dose activity, negative = inhibition, hits mostly inhibitors; 8.8% of 350,000 active; AID 504332; note: potency is the fitted concentration of half-maximal effect; % is set by controls: 0 for no effect and ±100 for the full control effect; nearly all actives have a fitted effect of over 75% in size
Target sequence (Q96KQ7 913-1193 limits assumed): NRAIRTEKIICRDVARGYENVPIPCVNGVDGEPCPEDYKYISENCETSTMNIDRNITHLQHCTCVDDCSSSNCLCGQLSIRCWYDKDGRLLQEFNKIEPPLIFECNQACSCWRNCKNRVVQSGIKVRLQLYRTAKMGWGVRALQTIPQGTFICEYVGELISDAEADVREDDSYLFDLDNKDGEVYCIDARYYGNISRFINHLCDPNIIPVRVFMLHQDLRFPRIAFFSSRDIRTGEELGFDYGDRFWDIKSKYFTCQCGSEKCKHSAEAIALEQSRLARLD
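Step 1: enzyme (final 20 nM) with compound, 15 min RT. Step 2: substrate peptide 500 nM and SAM 20 uM, 2 h RT. Step 3: anti-H3K9me1 antibody and AlphaScreen beads, 10 min, then plate read.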
JMJD2A Tudor: inhibitors of human JMJD2A Tudor domain. O75164. AlphaScreen JMJD2A-Tudor / H3K4me3 peptide binding. Potency, µM (doses to about 114 µM), for inactives: at the highest dose activity change, negative = inhibition, usual class: inhibitors. 4.4% of 390,000 active. AID 504339; note: potency is the fitted concentration of half-maximal effect; % is set by controls: 0 for no effect and ±100 for the full control effect; nearly all actives have a fitted effect of over 50% in size
HP1b binding inh: blocks HP1-beta chromodomain binding to methylated histone tails. AlphaScreen HP1-beta / biotin-H3K9me3 peptide binding. Potency, µM (titrated, usually from 114 µM), without a hit: top-dose activity change, negative = inhibition, usual class: inhibitors. 0.56% of 390,000 active; note: potency is the fitted concentration of half-maximal effect; nearly all actives have a fitted effect of over 70% in size
Target sequence (P83916 whole entry, looked up): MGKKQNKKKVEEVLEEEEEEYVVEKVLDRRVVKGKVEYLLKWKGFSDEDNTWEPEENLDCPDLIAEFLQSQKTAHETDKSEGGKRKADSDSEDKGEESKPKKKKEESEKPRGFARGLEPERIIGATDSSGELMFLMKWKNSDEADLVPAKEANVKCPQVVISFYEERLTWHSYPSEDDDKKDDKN
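HP1-beta protein (50 nM final) preincubated 30 min at room temperature with biotinylated H3(1-18)K9me3 peptide (50 nM) in PBS pH 7.4, 0.01% Tween-20, then compound added for 30 min. AlphaScreen streptavidin donor/nickel chelate acceptor beads (10 ug/mL final), 30 min dark, luminescence read.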
Starred values were filed as active, the others as inactive; [ ] = dose if it differs, or a comment. Shown are actives, neighbours in structure and some others; about 12% of the full set was active somewhere. Unless noted, calls come from the whole dose curve; as a rule, active = well fitted curve in the direction sought with a large enough effect; inconclusive = small, poorly fitted or top-dose-only effect, or another doubt; inactive = no such curve, though single readings can be large; an effect the other way counts as inactive or inconclusive.

Results for COc1ccc(C(=O)NNC(=O)C23CC4CC(CC(C4)C2)C3)cc1OC ?
PLK1 PBD inh: -2.6%; PI5P4Ka inh: -0.5; BAZ2B block: 0.9%; G9a block: 3.3%[12.7 µM]; JMJD2A Tudor: -16.0%; HP1b binding inh: 28.1%

Results for COc1ccc(-c2nc3ccc(NC(=O)COC(C)=O)cc3c(=O)n2Cc2ccccc2)cc1COc1ccc(NC(C)=O)cc1 ?
JMJD2A Tudor: 79.4µM*; HP1b binding inh: -3.1%

What do the screens show for `Cc1ccc(NC(=O)CN2C(=O)CSc3ccc(S(=O)(=O)N4CCCC4)cc32)c(C)c1`?
BAZ2B block: inconclusive; G9a block: -23.7%[59 µM]; JMJD2A Tudor: -15.0%; HP1b binding inh: 15.3%

How did COc1ccc2c(C)c(CCC(=O)NCCc3ccccc3)c(=O)oc2c1 do in these assays?
BAZ2B block: -1.0%; G9a block: -25.0%[59 µM]; JMJD2A Tudor: -6.6%; HP1b binding inh: 33.5%

What do the screens show for `O=C(Nc1cc(-c2nc3ncccc3o2)ccc1Cl)c1ccc2c(c1)OCO2`?
PLK1 PBD inh: -6.1%; PI5P4Ka inh: 2.5; BAZ2B block: 2.4%; G9a block: 10.7%[12.7 µM]; JMJD2A Tudor: -18.4%; HP1b binding inh: 38.0%

Results for COc1cccc(NC(=O)c2cc3c(=O)n(C)c4ccccc4c3n2C)c1 ?
BAZ2B block: -0.2%; G9a block: 1.7%[59 µM]; JMJD2A Tudor: -1.0%; HP1b binding inh: 29.1%

How did CC(=O)c1ccc(NC(=O)CCc2c(C)nc3c(c2C)c(=O)n(C)c(=O)n3C)cc1 do in these assays?
BAZ2B block: -4.8%; G9a block: 9.6%[59 µM]; JMJD2A Tudor: -13.8%; HP1b binding inh: 19.6%

What do the screens show for `CCCc1nnc(NC(=O)C2CCN(C(=O)c3ccco3)CC2)s1`?
PLK1 PBD inh: 0.0%; PI5P4Ka inh: -7.8; BAZ2B block: -1.7%; G9a block: -10.8%; JMJD2A Tudor: -2.1%; HP1b binding inh: -2.2%

What do the screens show for `CN1CCc2c(sc(NC(=O)CS(=O)(=O)c3ccccc3)c2C(N)=O)C1`?
PLK1 PBD inh: -11.8%; PI5P4Ka inh: 4.0; BAZ2B block: -11.2%; G9a block: 50.1µM*; JMJD2A Tudor: -21.3%; HP1b binding inh: 9.7%

How did CCOc1ccccc1NC(=O)N1CCC(NC(=O)c2cccc(C)c2)CC1 do in these assays?
PLK1 PBD inh: -15.5%; PI5P4Ka inh: -22.0; BAZ2B block: 12.9%; G9a block: 31.6µM*; JMJD2A Tudor: -32.1%; HP1b binding inh: 3.7%

How did Cc1ccc(Cl)cc1NC(=O)c1cc(CN2CCCC2)on1 do in these assays?
BAZ2B block: -18.0%; G9a block: 9.8%[59 µM]; JMJD2A Tudor: -15.0%; HP1b binding inh: 23.8%

How did O=C(COc1ccc([N+](=O)[O-])cc1)Nn1cnnc1 do in these assays?
PLK1 PBD inh: 21.2µM*; PI5P4Ka inh: 2.0; G9a block: inconclusive; JMJD2A Tudor: -20.3%[11.4 µM]; HP1b binding inh: -17.5%

How did Cc1ccc(/C=C2\S/C(=N/S(=O)(=O)c3cccs3)NC2=O)cc1 do in these assays?
PLK1 PBD inh: 18.9µM*; PI5P4Ka inh: -59.2*; BAZ2B block: -25.8%; G9a block: -8.5%[59 µM]; JMJD2A Tudor: -12.9%; HP1b binding inh: 6.6%

What do the screens show for `CCCn1c(CN2CCN(c3ccc(OC)cc3)CC2)nc2c1c(=O)[nH]c(=O)n2C`?
BAZ2B block: -14.9%; G9a block: 25.1µM*; JMJD2A Tudor: -20.2%; HP1b binding inh: 22.5%

What do the screens show for `O=C(Cc1cccc2ccccc12)Nc1ccc(O)cc1C(=O)O`?
PLK1 PBD inh: 26.7µM*; PI5P4Ka inh: -19.3; BAZ2B block: -10.4%; G9a block: 70.8µM*; JMJD2A Tudor: -26.9%[57.1 µM]; HP1b binding inh: 0.5%

From PubChem
